Drawing on PubChem BioAssay (NCATS), this text covers Potency, outcome and activity change, negative = cytotoxicity for 41 compounds.

Inconclusive results are not listed. Where a call stands in place of a potency, no number is given. Unmarked numbers belong to inactive results. Activity calls are given as the source filed them. Unless noted, calls follow the shape of the dose curve; as a rule, active = well fitted inhibition curve with a large enough effect; inconclusive = small, poorly fitted or top-dose-only effect; inactive = flat fitted curve, though single readings scatter.

Assay [1] can be described thus: P-glycoprotein substrates identified in KB-8-5-11 adenocarcinoma cell line, qHTS therapeutic library screen (AID 1346987). Also: nearly all actives have a fitted effect of over 65% in size. As to activity change, negative = cytotoxicity: series mostly up to about 44 µM. The gist of the method: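 In this qHTS, P-gp-rich KB-8-5-11 cells received library compounds across a concentration range. Viability was quantified by luminescence after 72 h at 37 degree C.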
Assay [2] can be described thus: Natriuretic polypeptide receptor (hNpr1) antagonism - Pilot counterscreen GloSensor control cell line (AID 1347045; calls by dose curve; also: series mostly up to about 38 µM). As for the experimental part: (§1) F. Fan, B. F. Binkowski, B. L. Butler, P. F. Stecha, M. K. Lewis, K. V. Wood, Novel genetically encoded biosensors using firefly luciferase. ACS Chem Biol 3, 346-351 (2008).
(§2) PROTOCOL TABLE (as described by Inglese J, Shamu CE and Guy RK. 2007)
(§3) SEQUENCE No. (e.g., 1, 2, 3, etc.); […] (e.g., Cells, Incubation, Reagent, etc.); VALUE and DESCRIPTION.
1. Cells. Seed 1500 HEK293 cGMP-sensor cells per well in 4uL into Greiner 1536-well white/solid bottom high base, TC plates.
(§4) 2. Incubation. Incubate plated cells at 37C in 5% CO2, 95% RH overnight.
(§5) 3. Reagent. Add 1uL per well GloSensor reagent from Promega (2% final concentration) or CO2 independent media vehicle control to respective columns of Greiner 1536-well plates.
4. Incubation. Incubate plated cells at room temperature for 2 h, protect from light.
(§6) 5. Compounds. Library compounds and DMSO vehicle control added at 23nL per well, transferred by Pin Tool.
6. Incubation. Incubate plated cells for 30 min. at room temperature, protect from light.
(§7) 7. […] GloSensor baseline pre-read luminescence measured using CCD-based camera (Viewlux). […]
10. […] GloSensor post-SNP luminescence measured using CCD-based camera (Viewlux). […]
(§8) 1. […] Cells counted with Invitrogen Countess (30,000,000 - 50,000,000 cells/flask). […]
7. Read GloSensor + Antagonist/Compound baseline Luminescence on the ViewLux [Exposure, 30 s; Gain, High; Speed, Slow; Binning, 2X] […]
10. Read final luminescence on the ViewLux. […]

Assay [3] addresses Atrial natriuretic peptide receptor 2 (Homo sapiens) (UniProt P20594). The experiment in a line: Natriuretic polypeptide receptor (hNpr2) antagonism - Pilot subtype selectivity assay (AID 1347050; calls by dose curve). The protocol: as §1, §2, §3
1. Cells. Seed 1500 HEK293 cGMP-sensor cells expressing hNpr2 per well in 4uL into Greiner 1536-well white/solid bottom high base, TC plates.
as §4, §5
4. Incubation. Incubate plated cells at ambient temperature for 2 h., protect from light.
as §6
6. Incubation. […]
as §7
10. […] GloSensor post-hNppC luminescence measured using CCD-based camera (Viewlux). […]
as §8
7. Read cellular baseline GloSensor luminescence in presence of test library compounds on the ViewLux [Exposure = 10 s.; Gain = High; Speed = Slow; and Binning = 2X.] […]

Chain of Atrial natriuretic peptide receptor 2 (Homo sapiens) (P20594 whole entry, looked up): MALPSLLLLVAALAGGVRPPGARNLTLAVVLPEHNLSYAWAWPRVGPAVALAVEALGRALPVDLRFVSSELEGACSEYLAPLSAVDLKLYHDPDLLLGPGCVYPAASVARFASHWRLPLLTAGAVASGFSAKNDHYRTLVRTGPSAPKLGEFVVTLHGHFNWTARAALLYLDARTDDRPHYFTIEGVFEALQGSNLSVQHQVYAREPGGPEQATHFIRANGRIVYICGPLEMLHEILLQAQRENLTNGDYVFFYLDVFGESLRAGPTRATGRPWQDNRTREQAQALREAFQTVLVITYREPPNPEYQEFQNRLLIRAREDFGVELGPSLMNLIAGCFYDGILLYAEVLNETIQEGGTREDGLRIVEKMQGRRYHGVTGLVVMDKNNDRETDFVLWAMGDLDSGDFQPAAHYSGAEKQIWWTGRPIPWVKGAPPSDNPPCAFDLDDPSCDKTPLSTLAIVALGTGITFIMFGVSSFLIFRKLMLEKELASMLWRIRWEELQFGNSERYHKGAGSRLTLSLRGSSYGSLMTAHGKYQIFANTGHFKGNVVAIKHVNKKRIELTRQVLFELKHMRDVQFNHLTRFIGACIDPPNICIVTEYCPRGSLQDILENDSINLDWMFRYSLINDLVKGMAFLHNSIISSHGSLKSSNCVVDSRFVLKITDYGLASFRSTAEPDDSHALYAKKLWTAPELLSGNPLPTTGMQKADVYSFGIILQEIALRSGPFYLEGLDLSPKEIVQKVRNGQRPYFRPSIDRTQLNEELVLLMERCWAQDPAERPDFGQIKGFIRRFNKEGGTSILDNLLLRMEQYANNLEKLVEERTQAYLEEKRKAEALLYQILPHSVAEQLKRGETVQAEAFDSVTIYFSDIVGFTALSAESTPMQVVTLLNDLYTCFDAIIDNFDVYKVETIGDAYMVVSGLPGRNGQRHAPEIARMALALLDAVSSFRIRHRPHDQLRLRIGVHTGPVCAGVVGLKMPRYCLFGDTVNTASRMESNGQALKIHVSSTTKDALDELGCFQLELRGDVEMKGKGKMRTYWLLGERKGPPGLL

Take `CC(C)c1cc2c(c(O)c1O[C@@H]1O[C@H](CO)[C@@H](O)[C@H](O)[C@H]1O)CC1(O)CCC(O)C(C)(C)C1CC2` (some centres not stated): the Potency entry in assay [1] is “inactive”.
With `CC1=C2C(=O)C=C(CO)[C@@H]2[C@H]2OC(=O)[C@H](C)[C@@H]2[C@@H](O)C1`, in assay [1], the Potency result is “inactive”.
Turning to `CC(=O)OCC(=O)O[C@@H]1[C@H]2[C@@H](OC(=O)c3ccccc3)[C@@H](C)C[C@]2(O)[C@H](OC(C)=O)C2(C)[C@H]3CC(C)(C)C(=O)[C@@H]3CC1(OC(C)=O)[C@@H]2OC(C)=O` (some centres not stated), in assay [1], the Potency result was “inactive”.
Take `CC(=O)NC(CCC(=O)O)C(=O)NCCc1ccc(O)cc1` (configuration not stated): the Potency entry in assay [1] was “inactive”.
Consider `C=C(C)[C@@H]1CC[C@](C)(O)[C@@H](OC(=O)c2ccccc2)C1`, for which, in assay [1], the Potency result is “inactive”.
Consider `COCCCNCC1COc2ccccc2O1` (configuration not stated), for which the Potency result in assay [1] is “inactive”.
Regarding `C=C1C[C@]23C[C@H]1CC[C@H]2[C@]1(C)CCC[C@@]2(CO)C(=O)O[C@H]([C@H]21)[C@@H]3O`, in assay [1], the Potency result was “inactive”.
For the compound `CC(=O)OCCC(C)CCC1C(C)(O)CCC2C(C)(C)CCCC21C` (configuration not stated), the Potency result in assay [1] was “inactive”.
As to `CC/C=C/CC1=C(CCCCCCCC(=O)O)CCC1=O`, the Potency entry in assay [1] was “inactive”.
Take `CC(C)(O)c1ccc2c(c1)C(=O)CC1[C@](C)(CO)CCC[C@]21C` (some centres not stated): the Potency result in assay [1] was “inactive”.
Still for that read-out and setting: next, `COc1cc(C)c(C(=O)O[C@H]2[C@@H](O)[C@H](n3ccc(=O)[nH]c3=O)O[C@@H]2CO)c(OC)c1`: “inactive”; `C[C@]1(OC(=O)/C=C/c2ccccc2)C[C@H](O)[C@]2(O)C=CO[C@@H](O[C@@H]3O[C@H](CO)[C@@H](O)[C@H](O)[C@H]3O)C12` (some centres not stated): “inactive”.
As to `C/C=C/C=C/C(CC(=O)O)Nc1ccc(C=O)cc1` (configuration not stated), the Potency result in assay [1] was “inactive”.
In the case of `CC(=O)O[C@@H]1C[C@@]23C[C@@]24CC[C@H](OC2OC[C@@H](O)[C@H](O)[C@H]2O)C(C)(C)[C@@H]4CC[C@H]3[C@]2(C)CC3OC4(C[C@@H](C)C3[C@@]12C)OCC1(C)OC14` (some centres not stated), the Potency entry in assay [1] is “inactive”.
Consider `Cn1c(=O)cc(N2CCCC(N)C2)n(Cc2ccccc2C#N)c1=O` (configuration not stated), for which the Potency result in assay [1] is “inactive”.
Turning to `COc1cc(/C=C/CO)ccc1O[C@@H]1O[C@H](CO)[C@@H](O)[C@H](O)[C@H]1O`, the Potency result in assay [1] was “inactive”.
As to `CC(=O)N1CCN(NC(=O)c2ccc(F)cc2)CC1`, the Potency entry in assay [1] is “inactive”.
As to `CC(=O)Oc1cc2c(s1)CCN([C@H](C(=O)C1CC1)c1ccccc1F)C2`, in assay [1], the Potency entry is “inactive”.
Take `C=C1CCC2[C@@](C)(C=O)CCC[C@]2(C)[C@H]1CC/C(C)=C/CO` (some centres not stated): the Potency result in assay [1] is “inactive”.
On to `COc1c2c(c(C)c3c1C(=O)OC3)OC1(C)CC(O)C3(O)C(C)(C)OC(=O)CCC3(C)C1C2` (configuration not stated), for which the Potency entry in assay [1] was “inactive”.
For the compound `COc1cccc2c1CCC[C@H]2CN(C)CCc1ccc2ccoc2c1`, the Potency entry in assay [1] is “inactive”.
Turning to `COc1cc2c(cc1O)C1(OC)Cc3ccc4c(c3C1N(C)CC2)OCO4` (configuration not stated), the Potency result in assay [1] is “inactive”.
For `CC1(CO)CC2C(O)C(=O)C3(CO)CC3(C)C2C1` (configuration not stated), in assay [1], the Potency entry was “inactive”.
Turning to `CC1OC(OC2C(O)C(C(=O)O)OC(OC3CCC4(C)C(CCC5(C)C4C=CC4=C6CC(C)(C)CC(O)C6(C)CCC45C)C3(C)C)C2OC2OCC(O)C(O)C2O)C(O)C(O)C1O` (configuration not stated), the outcome in assay [1] was “inactive [at 9.29 µM]”.
`C/C=C/C1=CC2=CC(=O)C(C)(O)C(OC(=O)c3c(C)cc(O)cc3O)C2CO1` (configuration not stated): the Potency entry in assay [1] is “inactive”.
Turning to `COC1CC(OC2CCC3(C)C(=CCC4C3CCC3(C)C(C(C)O)CCC43O)C2)OC(C)C1OC1OC(C)C(OC2OC(COC3OC(COC4OC(CO)C(O)C(O)C4O)C(O)C(O)C3O)C(O)C(O)C2O)C(OC)C1O` (configuration not stated), the activity change, negative = cytotoxicity in assay [1] is 4.62% [at 9.29 µM].
On to `COC(=O)[C@]12C(=O)C(C)=C(O)[C@@]1(C)C(C)=CC1[C@@]34CC[C@@H](OC(C)=O)C(C)(C)C3[C@H](C[C@]12C)OC4=O` (some centres not stated), for which the Potency entry in assay [1] is “inactive”.
For `CCOC(=O)Nc1nc2ccccc2[nH]1`, in assay [1], the Potency result was “inactive”.
As to `C[C@@H]1C(=O)O[C@H]2[C@H]1CC[C@@]1(C)C(=O)C=C[C@](C)(O)[C@H]21`, the Potency entry in assay [1] was “inactive”.
Consider `CCC[C@@H]1C[C@@H](C(=O)N[C@H](C(C)Cl)[C@H]2O[C@H](SC)[C@H](O)[C@@H](O)[C@H]2O)N(C)C1` (some centres not stated), for which the Potency entry in assay [1] was “inactive”.
`CC1CCC(=O)CC(O)C(O)CC(=O)O1` (configuration not stated): the Potency entry in assay [1] is “inactive”.
For `NC(=O)c1cccc(-c2cc(O)cc(OC(=O)NC3CCCCC3)c2)c1`, in assay [1], the Potency result is “inactive”.
Regarding `C[C@@H]1CC[C@]2(C(=O)O[C@@H]3O[C@H](CO)[C@@H](O)[C@H](O)[C@H]3O)CC[C@]3(C)C(=CCC4[C@@]5(C)C[C@@H](O)[C@H](O)C(C)(C)C5CC[C@]43C)C2[C@]1(C)O` (some centres not stated), the Potency result in assay [1] was “inactive”.
Take `C=CCc1ccc(O[C@@H]2O[C@H](CO)[C@@H](O)[C@H](O)[C@H]2O)c(OC)c1`: in assay [1], the Potency result was “inactive”.
For the compound `CCc1cc2c(=O)c(-c3nc4ccccc4s3)coc2c(CN2CCCCC2)c1O`, the Potency entry in assay [1] was “inactive”.
Regarding `CCC(CC)n1ccc2c(C(=O)NCc3c(C)cc(C)[nH]c3=O)cc(C#N)cc21`, in assay [1], the Potency entry was “inactive”.
Regarding `CC[C@H]1OC(=O)[C@H](C)[C@@H](OC2C[C@@](C)(OC)[C@@H](O)[C@H](C)O2)[C@H](C)[C@@H](OC2O[C@H](C)C[C@H](NC)[C@H]2O)[C@](C)(O)C[C@@H](C)CN(C)[C@H](C)[C@@H](O)[C@]1(C)O` (some centres not stated), in assay [1], the Potency result was “inactive”.
The same measure, in the same setting: with `CC1CCC2(C)C(CC(O)C(O)C23CO3)C1(C)CCC1=CC(O)OC1=O` (configuration not stated) the entry was “inactive”; with `CC(C)CC(=O)OC[C@H]1O[C@@](COC(=O)CC(C)C)(O[C@H]2O[C@H](CO)[C@@H](O)[C@H](O)[C@H]2O)[C@@H](OC(=O)CC(C)C)[C@@H]1OC(=O)CC(C)C`, “inactive”.
Take `COC(=O)[C@@]1(C)CC[C@]2(C(=O)O[C@@H]3O[C@H](CO)[C@@H](O)[C@H](O)[C@H]3O)CC[C@]3(C)C(=CCC4[C@@]5(C)CC[C@H](O[C@@H]6O[C@H](C(=O)O)[C@@H](O)[C@H](O)[C@H]6O)C(C)(C)C5CC[C@]43C)[C@@H]2C1` (some centres not stated): the activity change, negative = cytotoxicity in assay [1] was -9.96% [at 9.29 µM].
For the compound `CN1Cc2c(N)cccc2C(c2ccccc2)C1` (configuration not stated), the compound was called inactive in assay [2] and in assay [3].
